LmPK inh – inhibitors of Leishmania mexicana pyruvate kinase; purified LmPK, Kinase-Glo ATP luminescence, 1 h; Potency, µM (titrated, usually from 57.5 µM), without a hit: at the highest dose activity change, negative = inhibition, hits mostly inhibitors; 290,000 tested, 0.37% active; further: potency means the concentration at half of the fitted maximal effect; on the % scale 0 is the no-effect control and ±100 the full control effect
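ATP generated from ADP (0.1 mM) and PEP (0.5 mM) by 0.1 nM LmPK over 1 h at room temperature (pH 7.2 imidazole buffer) was detected by coupled luciferase luminescence. Values were normalized to uninhibited and no-enzyme wells.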
Shiga toxin inh – Shiga toxin inhibition; inhibition, % at 38.7 µM; Vero cells, Shiga toxin protein synthesis inhibition reporter; 290,000 tested, 9.2% active; in the data active means inhibition mostly above about 28%, no sharp cut-off; inactive means mostly below about 43%; further: 0% is about no effect
Cycloheximide cs – affects cycloheximide protein synthesis inhibition readout, counter-screen. max response, %. cell reporter, cycloheximide protein synthesis inhibition counterscreen. 300,000 tested, 12% active; in the data active means max response mostly above about 13%, no sharp cut-off; inactive means mostly below about 14%; further: read at 38.3 µM for the half of the compounds with a filed dose; 0% is about no effect
Tb PYK inh – T. brucei pyruvate kinase inhibition | Q57TT1 | TbPYK enzyme, Kinase-Glo Plus ATP luminescence, 45 min | Potency, µM (top dose mostly 76.8 µM), for the others: at the highest dose activity, negative = inhibition, usual class: inhibitors | 410,000 tested, 0.12% active | AID 624173; further: potency means the concentration at half of the fitted maximal effect; on the % scale 0 is the no-effect control and ±100 the full control effect; nearly all actives have a fitted effect of over 50% in size
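Readout: single end-point luminescence (Kinase-Glo Plus, 10 min). Reaction conditions were TbPYK/substrate plus 130 uM ADP, 45 min at RT, pH 7.2 TEA buffer. No-enzyme wells served as controls, and data were normalized before concentration-response fitting.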
Giardia FBPA inh – blocks Giardia fructose-bisphosphate aldolase activity; 290,000 tested, 0.71% active; purified Giardia FBPA; Potency, µM (top dose mostly 59.6 µM), inactives show top-dose activity, negative = inhibition, usual class: inhibitors; further: potency means the concentration at half of the fitted maximal effect; on the % scale 0 is the no-effect control and ±100 the full control effect; nearly all actives have a fitted effect of over 55% in size
Target sequence (A8B2U2 whole entry, looked up): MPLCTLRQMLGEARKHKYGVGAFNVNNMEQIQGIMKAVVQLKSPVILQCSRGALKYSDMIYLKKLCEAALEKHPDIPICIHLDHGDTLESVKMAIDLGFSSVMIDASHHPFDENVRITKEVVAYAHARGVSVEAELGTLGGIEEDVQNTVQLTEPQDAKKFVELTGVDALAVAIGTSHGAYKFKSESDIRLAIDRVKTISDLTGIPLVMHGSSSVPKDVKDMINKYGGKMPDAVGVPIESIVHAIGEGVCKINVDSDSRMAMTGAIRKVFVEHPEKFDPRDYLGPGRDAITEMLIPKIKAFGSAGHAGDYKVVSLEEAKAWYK
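Giardia FBPA (40 nM reagent) was preincubated 10 min at RT with compound (up to 57.5 uM final), then substrate plus GAPDH/TPI/NAD/arsenate coupling system with diaphorase/resazurin was added; resorufin fluorescence (525/598 nm) was read after 20 min.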
RE007 growth inh – less growth of the S. pombe RE007 Vpr strain. Potency, µM (series often up to 92.2 µM), without a hit: at the top dose activity change, negative = less growth, usual class: inhibitors. S. pombe RE007 Vpr strain, BacTiter-Glo ATP luminescence, 24 h. 360,000 tested, 0.21% active; active means well fitted falling curve with a large enough effect; inconclusive means small, poorly fitted or top-dose-only effect; inactive means no such curve, though single readings can be large or run the other way; further: potency means the concentration at half of the fitted maximal effect; on the % scale 0 is the no-effect control and ±100 the full control effect; nearly all actives have a fitted effect of over 50% in size
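Fission yeast strain RE007, carrying one chromosomally integrated HIV-1 vpr copy, was seeded at OD 0.01 in PMG+AL medium with 23 nL pinned compound. After 24 h at 30 °C and 99% humidity, viability was read by BacTiter-Glo luminescence.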
The depositor's hits bear a star; [ ] = another dose, or the depositor's remark. The sample as a whole holds a higher share of hits than the screen did. Unless noted, the call rests on the fitted dose curve; in most records, active means well fitted curve in the direction sought with a large enough effect; inconclusive means small, poorly fitted or top-dose-only effect, or another doubt; inactive means no such curve, though single readings can be large; an effect the other way counts as inactive or inconclusive.

C/C(=N\NC(=O)c1c(Cl)cnn1C)c1ccc(NC(=O)c2ccc(Br)o2)cc1 was read as LmPK inh -4%, Shiga toxin inh 57*, Cycloheximide cs 40*, Tb PYK inh -4% and RE007 growth inh -14%.
O=C(/C=C/c1ccc(F)cc1)N1CCCN(C(=O)/C=C/c2ccc(F)cc2)CC1 was read as LmPK inh 9%, Shiga toxin inh 1, Cycloheximide cs 5, Tb PYK inh 5%, Giardia FBPA inh 2% and RE007 growth inh 4%.
`CCOc1ccc(NC(=O)c2cc3ccccc3cc2OC)cc1` gave LmPK inh -6%, Shiga toxin inh 60*, Cycloheximide cs 36*, Tb PYK inh 4%, Giardia FBPA inh 0% and RE007 growth inh -14%.
Screening COc1cc(/C=N/NC(=O)COc2ccc(C)cc2)ccc1OC(=O)c1cccs1 returned LmPK inh 4%, Shiga toxin inh 13, Cycloheximide cs 16*, Tb PYK inh 2%, Giardia FBPA inh -5% and RE007 growth inh 3%.
COc1nc(C)ccc1-c1noc(-c2cccnc2)n1 was read as LmPK inh -1%, Cycloheximide cs 19*, Tb PYK inh 1%, Giardia FBPA inh -2% and RE007 growth inh 2%.
For CN(C)c1ccc(NC(=O)C2C3C=CC(C3)C2C(=O)O)cc1 (configuration not stated) the results were LmPK inh 3%, Shiga toxin inh 66*, Cycloheximide cs 20*, Tb PYK inh -17%, Giardia FBPA inh -4% and RE007 growth inh -18%.
Screening COc1cc2c(cc1OC)CN(C(=O)c1sccc1C)CC2 returned LmPK inh -2%, Shiga toxin inh 12, Cycloheximide cs -2, Tb PYK inh -3%, Giardia FBPA inh 1% and RE007 growth inh 8%.
For Cc1ccc(NC(=O)Cn2c([N+](=O)[O-])cnc2C)cc1Cl the results were LmPK inh 0%, Shiga toxin inh 14, Cycloheximide cs -1, Tb PYK inh -2%, Giardia FBPA inh -3% and RE007 growth inh 0%.
Screening CCCn1c(Nc2cccc(OC)c2)nc2ccccc21 returned LmPK inh 1%, Shiga toxin inh -1, Cycloheximide cs 8, Tb PYK inh -15%, Giardia FBPA inh -2% and RE007 growth inh -19%.
Screening CCOc1ccc(NS(=O)(=O)c2cc3c4c(c2)C(C)C(=O)N4CCC3)cc1 (configuration not stated) returned LmPK inh 7%, Shiga toxin inh -9, Cycloheximide cs 0, Tb PYK inh 4% and RE007 growth inh 2%.
O=C(CSc1nc(-c2ccccc2)c(-c2ccccc2)[nH]1)Nc1ccc2c(c1)OCO2 was read as LmPK inh 9%, Shiga toxin inh 24, Cycloheximide cs 15*, Tb PYK inh -4%, Giardia FBPA inh -2% and RE007 growth inh -7%.
For COc1ccc(C(=O)c2coc3ccc(O)c(CN4CCCC4)c23)cc1 the results were LmPK inh 0%, Shiga toxin inh -5, Cycloheximide cs -2, Tb PYK inh 1%, Giardia FBPA inh 2% and RE007 growth inh -8%.
O=C(N/N=C/c1ccc(Br)s1)c1cccc([N+](=O)[O-])c1 was read as LmPK inh 2%, Shiga toxin inh 6, Cycloheximide cs -3, Tb PYK inh 0%, Giardia FBPA inh -2% and RE007 growth inh -29%.
For CCC(=O)[C@@]1(C)[C@H](C)C[C@@H]2[C@@H]3CCC4=CC(=O)C=C[C@@]4(C)[C@H]3[C@H](O)C[C@]21C the results were Tb PYK inh 4%[33.2 µM] and Giardia FBPA inh -13%[21.7 µM].
CCc1ccc2nc(NC(=O)c3ccc4c(=O)[nH]c(CN5CCOCC5)nc4c3)sc2c1 was read as LmPK inh 13%, Shiga toxin inh 65*, Cycloheximide cs 43*, Tb PYK inh -16%, Giardia FBPA inh 0% and RE007 growth inh 3%.
For COc1ccc(Cc2nc(-c3ccc(Br)cc3)no2)cc1 the results were LmPK inh -3%, Shiga toxin inh 31*, Cycloheximide cs 29*, Tb PYK inh -5%, Giardia FBPA inh -1% and RE007 growth inh -12%.
For COc1ccccc1NC(=O)CSc1nccc(-c2ccco2)n1 the results were Tb PYK inh -13% and RE007 growth inh 1%.
